# DT40 TDP1 CPT: growth inhibition of DT40 Tdp1-/-;hTDP1 cells with camptothecin (screen for TDP1 inhibitors). chicken DT40 Tdp1-/-;hTDP1 cells + 20 nM CPT, ATP luminescence, 48 h. Potency, µM (series often up to 46.2 µM), without a hit: at the highest dose activity change, negative = growth inhibition, usual class: inhibitors. hit rate 12% among 420,000; further: potency means the concentration at half of the fitted maximal effect; nearly all actives have a fitted effect of over 55% in size
#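 Chicken DT40 Tdp1-/- cells stably complemented with human TDP1 were seeded at 400 cells/well in medium containing 20 nM camptothecin, exposed to pin-transferred compounds, and grown at 37 °C for at least 48 hr. Viability was read as ATP luminescence.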
# HT1080 IDH1KD tx: kills HT-1080 cells with IDH1 knockdown. HT-1080 IDH1 knockdown viability, ATP luminescence, 48 h. Potency, µM (series often up to 46.1 µM), for the others: at the highest dose activity, negative = toxicity, hits mostly cytotoxic. hit rate 2% among 360,000. AID 686971;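 further: potency means the concentration at half of the fitted maximal effect; 0% = DMSO wells and -100% = cell-free medium wells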
#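 CellTiter-Glo luminescence after 48 h compound exposure at 37 degrees C of IDH1-knockdown HT-1080 cells in 5% FBS RPMI. %Activity scaled between DMSO wells and cell-free media wells, with curves fitted and assigned curve classes.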
# IL1B secr inh: blocks inflammasome-driven IL-1 beta release; THP-1 LPS/ATP IL-1B secretion, AlphaLISA, 16 h; active compounds read low; activity change, % at 57.5 µM; hit rate 4.7% among 360,000; AID 743279; in the data active means activity change below about -50%; inconclusive means mostly about -30% to -49%
#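 THP-1 cells pretreated 1 hr with compounds (up to 57.5 uM final), then stimulated with LPS (250 ng/mL final) plus ATP (1.25 mM final); secreted IL-1B measured by AlphaLISA after 16 hr, decreased signal indicating inhibition.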
# HT1080NT lethal: kills 2HG-producing HT-1080-NT fibrosarcoma cells; HT-1080-NT fibrosarcoma viability, CellTiter-Glo ATP luminescence, 48 h; AID 686970; hit rate 1.6% among 360,000; Potency, µM (titrated, usually from 46.1 µM), inactives show at the top dose activity, negative = less viability, hits mostly cytotoxic;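 further: NT is the 2HG producing partner of a matched IDH1 knockdown line; potency means the concentration at half of the fitted maximal effect; 0% = DMSO-treated cells and -100% = media-only wells without cells; nearly all actives have a fitted effect of over 55% in size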
#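 A 48-hour cytotoxicity screen used HT-1080-NT cells plated 2 hours before compound delivery. ATP-based CellTiter-Glo luminescence measured viability, normalized to DMSO and no-cell controls.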
# DT40 TDP1 no CPT: qHTS for Inhibitors of human tyrosyl-DNA phosphodiesterase 1 (TDP1): qHTS in cells in absence of CPT. Potency, µM (top dose mostly 46.2 µM), without a hit: top-dose activity change, negative = growth inhibition, usual class: inhibitors. hit rate 15% among 420,000. DT40 Tdp1-/- hTDP1 cells, no CPT, ATP luminescence, 48 h; further: potency means the concentration at half of the fitted maximal effect; nearly all actives have a fitted effect of over 55% in size
#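 No-CPT arm: Tdp1-/-;hTDP1 DT40 cells (400/well) plus compounds, incubated ≥48 hr at 37 °C. Readout CellTiter-Glo luminescence.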
# Starred values were filed as active, the others as inactive; u = inconclusive; x = not tested or not shown; [ ] = dose if it differs, or a comment. Hits are enriched below; roughly 19% of the tested compounds scored in any of these assays. Unless noted, the call rests on the fitted dose curve; in most records, active means well fitted curve in the direction sought with a large enough effect; inconclusive means small, poorly fitted or top-dose-only effect, or another doubt; inactive means no such curve, though single readings can be large; an effect the other way counts as inactive or inconclusive. Unless noted, on the % scale 0 is the no-effect control and ±100 the full control effect.
SMILES,DT40 TDP1 CPT,HT1080 IDH1KD tx,IL1B secr inh,HT1080NT lethal,DT40 TDP1 no CPT
COc1cc(-c2noc(C)c2/C=C/c2ccc(C(=O)O)cc2)cc(OC)c1OC,u,18µM*,6,u,u
CC(=O)[C@H]1CC[C@H]2[C@@H]3C[C@H](C)C4=CC(=O)CC[C@]4(C)[C@H]3[C@@H](O)C[C@]12C,u,-2%,u,1%,u
CCC1(c2ccc(F)cc2)NC(=O)N(CC(=O)N2CCN(C(=O)c3ccco3)CC2)C1=O (stereo not given),7%,5%,13,-1%,-3%
CCOC(=O)c1c(-c2ccccc2)csc1NC(=O)CSc1nncs1,23µM*,-18%,0,-21%,16µM*
CC(C)c1cc(=O)[nH]c(N2CCN(Cc3ccc4c(c3)OCO4)CC2)n1,-24%,-2%,10,10%,u
Cc1csc(NC(=O)Cc2ccc(Br)cc2)n1,8%,-10%,-9,-23%,-6%
Cc1nc2c(OCc3cc(Cl)cc(Cl)c3)cccn2c1N(C)C(=O)CCC1CCCC1,u,u,-67*,u,u
Cc1cc(C)n(CCc2nc(-c3ccco3)cs2)n1,11µM*,-9%,25,27%,13µM*
Cc1cc(C)cc(NC(=O)C(Sc2ncnc3ccccc23)c2ccccc2)c1 (stereo not given),u,-17%,-58*,-4%,u
O=C(NCCO)C1(c2ccc(Cl)cc2)CCCC1,1%,-11%,5,6%,-11%
CCc1cc(C(=O)N2CCCC(N3CCN(c4cccc(C(F)(F)F)c4)CC3)C2)n(C)n1 (stereo not given),12µM*,-10%,-13,-9%,12µM*
CCCCCC(=O)NNC1=NCC(Cc2cccc(Cl)c2)S1 (stereo not given),-37%,-15%,-8,0%,u
Cc1onc(-c2c(F)cccc2Cl)c1C(=O)OCC(=O)c1c(N)n(C)c(=O)n(C)c1=O,u,-23%,11,u,u
CCCn1nc(NC(=O)c2cccs2)c2cc3ccc(C)cc3nc21,u,-3%,-16,-15%,u
COc1ccc(Br)cc1CN(C)C(=O)Cc1ccc(S(=O)(=O)N2CCOCC2)s1,u,-10%,-2,-1%,21µM*
O=[N+]([O-])c1cc(S(=O)(=O)N2CCCCCC2)ccc1F,7.3µM*,u,u,u,10µM*
CCCCCCCCCCCCCCCCOP(=O)([O-])OCC[N+](C)(C)C,-8%,x,x,x,11%
Cc1ccc(N(CC(O)Cn2nc(C)cc2C)S(=O)(=O)c2ccc3ccccc3c2)cc1 (stereo not given),u,-2%,u,-9%,18µM*
O=C(NCCCN1CCOCC1)c1cc(-c2ccc3c(c2)OCO3)nc2ccccc12,-29%,-2%,u,-6%,u
CCOC(=O)c1nn(-c2ccc3c(c2)OCO3)cc1O,-12%,1%,-8,1%,-2%
CC(C)(C)c1ccc(NC(=O)CON=C(N)c2ccccc2)cc1,u,-1%,8,-1%,29µM*
CCN(C(=O)c1cc2c(=O)n3cccc(C)c3nc2s1)c1ccc(C)c(C)c1,14%,x,x,x,u
NC(=O)c1sc2nc(-c3ccco3)ccc2c1N,-19%,13%,-68*,10%,-26%
CCCCNC(=O)C1(C)CCCCN1C(=O)c1ccc2c(c1)C(C)(C)CCC2(C)C (stereo not given),3.7µM*,u,-5,u,2.1µM*
O=C(COC(=O)c1ccccc1)NC1CCCCCC1,-8%,-2%,12,-6%,-15%
SMILES,DT40 TDP1 CPT,HT1080 IDH1KD tx,IL1B secr inh,HT1080NT lethal,DT40 TDP1 no CPT
COC(=O)c1ccc2nc(-c3ccc(F)cc3)c(Cc3ccsc3)n2c1,u,11%,25,12%,18µM*
COc1cccc(N(CC(=O)NC2CCCCC2)C(=O)CCC(=O)Nc2nccs2)c1,-9%,3%,-17,-7%,u
O=C(COC(=O)c1ccccc1O)Nc1cc([N+](=O)[O-])ccc1Cl,4%,12%,0,17%,27%
COCC1CCN(Cc2nc(-c3ccc4c(c3)OCO4)no2)C1 (stereo not given),3%,23%,8,8%,-12%
CC1=C(c2ccc(C(C)C)cc2)S(=O)(=O)N=C1N1CCN(c2ccc(F)cc2)CC1,21µM*,x,x,x,10µM*
Cc1oc2c(O)c(O)ccc2c(=O)c1-c1ccccc1,0%,-20%,86,-6%,u
S=C(Nc1ccc(Cl)cc1)N1CCCC1,-7%,14%,17,13%,1%
CN(C)C(=O)C[C@@H]1C=C[C@@H](NC(=O)C2CCC2)[C@@H](CO)O1,-4%,17%,-6,23%,8%
CN(CC(=O)Nc1cccc(Cl)c1)S(=O)(=O)c1ccc2[nH]c(=O)oc2c1,6%,-12%,52,-3%,2%
O=C(Oc1ccccc1/C=C\C(=O)c1cc2ccccc2o1)c1ccccc1,7.3µM*,u,0,u,7.3µM*
C[n+]1cccc(C2C(C#N)=C(N)Oc3c2ccc2ccccc32)c1 (stereo not given),u,15µM*,41,12µM*,u
COc1ccc(N(C)C(=O)c2cc3c(Cl)nc4ccccc4c3s2)cc1,u,-4%,-68*,-21%,21µM*
CC(=O)c1c(C)[nH]c(C(=O)Nc2cccc(C#N)c2)c1C,-20%,-3%,-4,-6%,16µM*
CCC(C(=O)OC)n1nnc2sc(-c3ccccc3)cc2c1=O (stereo not given),u,x,x,x,15µM*
COc1ccc(S(=O)(=O)N(CC(=O)NCc2ccco2)c2ccccc2OC)cc1,2%,-22%,15,-3%,-3%
O=C(CC12CC3CC(CC(C3)C1)C2)Nc1ccccc1N1CCOCC1,u,-8%,-5,-2%,10µM*
CCCCn1cc(S(=O)(=O)c2ccc(Cl)cc2)c(=O)c2cc(F)c(N3CCCCC3)cc21,12µM*,x,x,x,12µM*
Cn1c(SCc2cccc([N+](=O)[O-])c2)nc2ccccc2c1=O,16µM*,u,-6,u,12µM*
COC1CCN(C(=O)c2ccc3oc(C(C)C)nc3c2)CC1,12%,3%,24,13%,-1%
Cc1ccccc1OCC(=O)NNC(=O)Cn1[nH]c(=O)c2ccccc2c1=O,8.2µM*,-21%,22,-5%,u
O=C(Cn1c(=O)sc2ccccc21)NCCOc1ccccc1F,-14%,-5%,-12,0%,-43%
CCc1ccc2nc(N(CCN(C)C)C(=O)c3ccc4ccccc4c3)sc2c1,u,-2%,-54*,-17%,-18%
C[C@H](CO)N1C[C@H](C)[C@@H](CN(C)C(=O)c2ccccn2)Oc2cc(Br)ccc2S1(=O)=O,-10%,21%,-22,6%,-21%
Cc1cc(C(=O)NC(C)CCC(C)C)c2ccccc2n1 (stereo not given),-3%,-11%,19,0%,8%

# Compound activity from PubChem BioAssay.
